Values joined by “and” are separate entries in the source; they are usually repeats but may differ in a detail not shown here. Equal entries are not always repeated. Results filed as inconclusive are left out. Some compounds were tested as several samples or in several runs, with calls that do not always agree. Active and inactive are the calls of the source. How the source made its calls, unless noted: active means hit-call score of the fitted dose curve at least 0.9, where 1 is the maximum; inactive means score below 0.9.

Experiment [1] is described as follows: ATG_PBREM_CIS: Attagene CIS-FACTORIAL HepG2 Assay for human Phenobarbital-responsive Enhancer Module (PBREM) (AID 2282955). The conditions noted are these: HepG2 PBREM cis-reporter, Attagene multiplexed transcription; actives raise or lower the signal. The procedure, abridged:
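HepG2 cells transiently transfected with multiple cis-regulated reporter units measure endogenous transcription factor activity; 24 h compound exposure. Reporter mRNA quantified by RT-PCR, fluorescent labelling, HpaI digestion and capillary electrophoresis; bidirectional fit versus DMSO.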

Experiment [2] concerns the target Paired box protein Pax-6 (Homo sapiens) (UniProt P26367). As to the kind of experiment: ATG_Pax6_CIS: Attagene CIS-FACTORIAL HepG2 Assay for human Paired Box 6 (PAX6) (AID 2282956). Particulars: HepG2 CIS-FACTORIAL PAX6 reporter transcription, RNA readout; actives raise or lower the signal. In outline: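 HepG2 cells transiently transfected with cis-promoter-driven multiplexed reporter units sensing endogenous transcription factor activity; 24 h chemical exposure. Reporter mRNA quantified by RT-PCR, 6-FAM labelling, HpaI digestion and capillary electrophoresis; bidirectional fit versus DMSO baseline.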

Experiment [3] can be described thus: ATG_PXRE_CIS: Attagene CIS-FACTORIAL HepG2 Assay for human Pregnane X Receptor Element (PXRE) (AID 2282957). The conditions noted are these: HepG2 Attagene CIS-FACTORIAL PXRE reporter, mRNA; actives raise or lower the signal. In outline:
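Transfect HepG2 with MRTUs (cis promoter elements); dose chemical, incubate 24 h; isolate RNA, RT with oligo(dT), PCR, 6-FAM label, HpaI cut, CE. Gain/loss fit vs DMSO.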

A short description of experiment [4]: ATG_PPRE_CIS: Attagene CIS-FACTORIAL HepG2 Assay for human Peroxisome Proliferator-activated Response Element (PPRE) (AID 2282958). Particulars: HepG2 PPRE cis-element reporter, Attagene transcription factor profiling; actives raise or lower the signal. In outline: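 HepG2 cells are transiently transfected with multiplexed cis-promoter reporter units to report endogenous PPAR activity. After 24 h dosing, reporter mRNA is read by RT-PCR and capillary electrophoresis. Fitting is bidirectional against DMSO.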

Experiment [5] in a line: ATG_RORE_CIS: Attagene CIS-FACTORIAL HepG2 Assay for human RAR-related Orphan Receptor Element (RORE) (AID 2282959). The conditions noted are these: HepG2 Attagene cis-factorial RORE reporter, mRNA; actives raise or lower the signal. In outline:
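HepG2 cells carrying transiently transfected cis-regulated reporter units; RORE-driven reporter mRNA quantified 24 h post-dosing by RT-PCR, 6-FAM primer extension, HpaI digestion and capillary electrophoresis. Bidirectional fit versus DMSO.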

Experiment [6] deals with Transcription factor Sp1 (Homo sapiens) (UniProt P08047). The experiment can be described thus: ATG_Sp1_CIS: Attagene CIS-FACTORIAL HepG2 Assay for human Specificity Protein 1 (Sp1) (AID 2282961). The conditions noted are these: HepG2 Sp1 cis-reporter transcription, actives raise or lower the signal. In outline: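 HepG2 cells transiently transfected with multiplexed cis-regulated reporter constructs, chemical exposure 24 h. Reporter mRNA quantified by RT-PCR with capillary electrophoresis; bidirectional fit relative to DMSO.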
Sequence of Transcription factor Sp1 (Homo sapiens) (P08047 whole entry, looked up): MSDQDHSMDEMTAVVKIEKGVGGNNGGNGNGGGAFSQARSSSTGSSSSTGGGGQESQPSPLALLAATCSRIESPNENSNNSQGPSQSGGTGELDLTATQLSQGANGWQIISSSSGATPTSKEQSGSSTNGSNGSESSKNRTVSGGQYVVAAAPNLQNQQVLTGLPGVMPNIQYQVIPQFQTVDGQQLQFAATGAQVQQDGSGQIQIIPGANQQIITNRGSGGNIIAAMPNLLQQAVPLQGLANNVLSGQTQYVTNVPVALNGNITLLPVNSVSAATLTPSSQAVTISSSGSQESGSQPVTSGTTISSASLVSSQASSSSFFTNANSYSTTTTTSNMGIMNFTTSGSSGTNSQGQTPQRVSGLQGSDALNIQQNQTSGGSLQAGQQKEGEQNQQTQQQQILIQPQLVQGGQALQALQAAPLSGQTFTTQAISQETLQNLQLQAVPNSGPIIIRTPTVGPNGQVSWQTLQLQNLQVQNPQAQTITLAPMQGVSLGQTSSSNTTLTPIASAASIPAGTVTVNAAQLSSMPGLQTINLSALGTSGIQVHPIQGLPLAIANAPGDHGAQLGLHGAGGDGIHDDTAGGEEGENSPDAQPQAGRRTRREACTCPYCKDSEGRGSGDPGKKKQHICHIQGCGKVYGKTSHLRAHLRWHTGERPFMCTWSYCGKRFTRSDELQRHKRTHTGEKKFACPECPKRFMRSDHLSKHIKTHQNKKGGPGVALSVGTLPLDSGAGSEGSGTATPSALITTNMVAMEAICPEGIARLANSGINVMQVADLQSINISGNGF

Experiment [7] can be described thus: ATG_SREBP_CIS: Attagene CIS-FACTORIAL HepG2 Assay for human Sterol Regulatory Element Binding (SREBP) (AID 2282962). The conditions noted are these: HepG2 Attagene cis-factorial SREBP reporter, mRNA; actives raise or lower the signal. In outline: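 HepG2 cells transiently transfected with multiplexed cis-promoter reporter units sensing endogenous transcription factors; reporter mRNA measured 24 h after dosing by RT-PCR, 6-FAM labeling, HpaI digestion and capillary electrophoresis. Bidirectional fit versus DMSO.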

Experiment [8] addresses Signal transducer and activator of transcription 3 (Homo sapiens) (UniProt P40763). The experiment can be described thus: ATG_STAT3_CIS: Attagene CIS-FACTORIAL HepG2 Assay for human Signal Transducer and Activator of Transcription 3 (STAT3) (AID 2282963). The conditions noted are these: HepG2, Attagene cis-factorial STAT3 reporter transcription; actives raise or lower the signal. The procedure, abridged: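 Endogenous STAT3-responsive cis-element activity was read in transiently transfected HepG2 cells after 24 h treatment. Reporter transcripts were quantified via RT-PCR and capillary electrophoresis, with DMSO as negative control and bidirectional curve fitting.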

Experiment [9] can be described thus: ATG_TA_CIS: Attagene CIS-FACTORIAL HepG2 Assay for human TA Basal Promoter (AID 2282964). The conditions noted are these: HepG2 Attagene CIS-factorial TA basal promoter reporter; actives raise or lower the signal. The procedure, abridged:
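Fluorescence from labelled RT-PCR reporter fragments, separated by capillary electrophoresis, gives the signal. Cells: HepG2 transiently carrying multiple reporter units, 24 h chemical dosing. Gain or loss relative to DMSO.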

Experiment [10] is described as follows: ATG_TCF_b_cat_CIS: Attagene CIS-FACTORIAL HepG2 Assay for human T-Cell-Factor with beta-catenin (TCF/b-cat) (AID 2282965). Particulars: HepG2 TCF/beta-catenin cis-reporter transcription, actives raise or lower the signal. The procedure, abridged: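 Endogenous TCF/LEF activity read as reporter transcript level via RT-PCR and capillary electrophoresis fluorescence in transfected HepG2, 24 h exposure; gain or loss of signal fitted against DMSO controls.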

Experiment [11] can be described thus: ATG_TAL_CIS: Attagene CIS-FACTORIAL HepG2 Assay for human TAL Basal Promoter (AID 2282966).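 Further: background control endpoint measuring basal TAL promoter reporter mRNA not a specific factor.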 Particulars: HepG2 Attagene cis-factorial TAL promoter reporter; actives raise or lower the signal. The procedure, abridged: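 Fluorescence of labelled reporter cDNA fragments, resolved by capillary electrophoresis, gave the readout. Human HepG2 liver cells carried transiently transfected cis-element reporter units and were treated for 24 hours; activity was fitted bidirectionally against DMSO.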

Experiment [12] can be described thus: ATG_TGFb_CIS: Attagene CIS-FACTORIAL HepG2 Assay for human Transforming Growth Factor (TGF) (AID 2282967). Particulars: HepG2 Attagene CIS TGFb reporter, mRNA transcription; actives raise or lower the signal. In outline: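 Bidirectional fitting relative to DMSO gave the endpoint. Underlying data: reporter mRNA from HepG2 cells carrying transiently transfected cis-regulated reporter constructs, harvested 24 h after dosing and analyzed by RT-PCR and capillary electrophoresis.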

A short description of experiment [13]: ATG_VDRE_CIS: Attagene CIS-FACTORIAL HepG2 Assay for human Vitamin D Receptor Element (VDRE) (AID 2282968). Particulars: HepG2 VDRE cis-reporter transcription, actives raise or lower the signal. In outline: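 Reporter mRNA induction, quantified by capillary electrophoresis of fluorescently labelled RT-PCR products, was read 24 h after dosing HepG2 cells carrying transiently transfected cis-regulated reporter units; gain or loss relative to DMSO.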

In experiment [14] the target is Nuclear receptor subfamily 1 group I member 3 (Homo sapiens) (UniProt Q14994). The experiment can be described thus: ATG_CAR_TRANS: Attagene TRANS-FACTORIAL HepG2 Assay for human Constitutive Androstane Receptor (CAR) (AID 2282969; active means hit-call score of the fitted dose curve at least 0.9, where 1 is the maximum;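 further: activators raise reporter mRNA above DMSO so AC50 marks induction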). Particulars: HepG2 Attagene TRANS-FACTORIAL CAR reporter. In outline:
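Readout is reporter mRNA induction, quantified by fluorescent primer extension and capillary electrophoresis after RT-PCR. Cells were HepG2 transiently carrying chimeric NR-Gal4 constructs with GAL4-UAS reporters, treated for 24 h; activity scored upward from DMSO.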

Experiment [15] addresses X-box-binding protein 1 (Homo sapiens) (UniProt P17861). As to the kind of experiment: ATG_Xbp1_CIS: Attagene CIS-FACTORIAL HepG2 Assay for human X-box Binding Protein 1 (XBP1) (AID 2282972). Particulars: HepG2 XBP1 cis-element reporter, Attagene multiplex; actives raise or lower the signal. The procedure, abridged:
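HepG2 cells transiently transfected with multiple cis-element reporter units report endogenous TF activity; 24 h exposure, then reporter mRNA measured by RT-PCR, 6-FAM labelling, HpaI digestion and capillary electrophoresis. Bidirectional fitting versus DMSO.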

For experiment [16], the target named is Androgen receptor (Homo sapiens) (UniProt P10275). As to the kind of experiment: ATG_AR_TRANS: Attagene TRANS-FACTORIAL HepG2 Assay for human Androgen Receptor (AR) (AID 2282973; active means hit-call score of the fitted dose curve at least 0.9, where 1 is the maximum). Particulars: HepG2 Attagene TRANS-FACTORIAL AR reporter transcription. In outline: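 Steps: transfect HepG2 with multiple GAL4-UAS reporter transcription units (TRANS format, exogenous NR-Gal4 protein); dose 24 h; isolate RNA, reverse-transcribe, PCR-amplify, FAM-label, HpaI-digest; resolve by capillary electrophoresis. Positive direction vs DMSO.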
Sequence of Androgen receptor (Homo sapiens) (P10275 whole entry, looked up, the tested form may be a part): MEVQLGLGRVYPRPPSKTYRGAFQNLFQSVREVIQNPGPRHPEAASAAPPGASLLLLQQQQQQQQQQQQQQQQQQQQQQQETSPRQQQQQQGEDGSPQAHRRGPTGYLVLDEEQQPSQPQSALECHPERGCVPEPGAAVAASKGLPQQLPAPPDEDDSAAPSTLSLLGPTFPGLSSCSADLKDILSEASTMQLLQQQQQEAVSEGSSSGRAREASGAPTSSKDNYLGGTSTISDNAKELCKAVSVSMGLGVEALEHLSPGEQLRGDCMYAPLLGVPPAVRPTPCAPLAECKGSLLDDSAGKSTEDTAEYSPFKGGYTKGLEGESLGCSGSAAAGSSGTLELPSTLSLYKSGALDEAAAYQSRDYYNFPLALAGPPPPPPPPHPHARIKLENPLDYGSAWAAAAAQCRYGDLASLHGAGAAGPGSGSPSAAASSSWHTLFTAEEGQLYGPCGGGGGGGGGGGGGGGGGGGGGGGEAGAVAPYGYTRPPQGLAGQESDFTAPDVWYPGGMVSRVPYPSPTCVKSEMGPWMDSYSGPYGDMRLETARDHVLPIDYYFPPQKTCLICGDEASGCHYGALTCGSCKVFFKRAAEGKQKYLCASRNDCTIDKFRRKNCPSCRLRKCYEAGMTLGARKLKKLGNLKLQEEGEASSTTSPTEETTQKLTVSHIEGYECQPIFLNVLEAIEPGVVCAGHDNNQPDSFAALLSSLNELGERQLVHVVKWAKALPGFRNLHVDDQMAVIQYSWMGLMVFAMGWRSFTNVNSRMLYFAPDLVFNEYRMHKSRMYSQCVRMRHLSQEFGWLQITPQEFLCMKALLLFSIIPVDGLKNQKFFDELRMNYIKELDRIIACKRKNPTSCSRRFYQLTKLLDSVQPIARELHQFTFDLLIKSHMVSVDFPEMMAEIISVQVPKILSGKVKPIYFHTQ

Experiment [17] can be described thus: ATG_M_19_TRANS: Attagene TRANS-FACTORIAL HepG2 Assay for M19 Transcription Factor (Internal Marker) (AID 2282974; active means hit-call score of the fitted dose curve at least 0.9, where 1 is the maximum). The conditions noted are these: HepG2 Attagene TRANS-FACTORIAL M19 internal marker reporter. The procedure, abridged: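 HepG2 transiently transfected with GAL4-UAS multiplex reporter constructs, exposed 24 h; reporter RNA quantified by RT-PCR, 6-FAM labeling, HpaI digestion and capillary electrophoresis; internal background marker fitted upward versus DMSO.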

The target in experiment [18] is Estrogen receptor (Homo sapiens) (UniProt P03372). The experiment can be described thus: ATG_ERa_TRANS: Attagene TRANS-FACTORIAL HepG2 Assay for human Estrogen Receptor alpha (ERa) (AID 2282970; active means hit-call score of the fitted dose curve at least 0.9, where 1 is the maximum). Particulars: HepG2 Attagene TRANS ERa GAL4 reporter, mRNA. In outline: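 Human liver HepG2, transient transfection of multiple GAL4-UAS reporter units; TRANS format (exogenous NR-Gal4 chimera). 24 h dosing. Readout: reporter mRNA, RT-PCR, 6-FAM primer extension, HpaI digest, capillary electrophoresis. Positive direction vs DMSO.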
Sequence of Estrogen receptor (Homo sapiens) (P03372 whole entry, looked up, the tested form may be a part): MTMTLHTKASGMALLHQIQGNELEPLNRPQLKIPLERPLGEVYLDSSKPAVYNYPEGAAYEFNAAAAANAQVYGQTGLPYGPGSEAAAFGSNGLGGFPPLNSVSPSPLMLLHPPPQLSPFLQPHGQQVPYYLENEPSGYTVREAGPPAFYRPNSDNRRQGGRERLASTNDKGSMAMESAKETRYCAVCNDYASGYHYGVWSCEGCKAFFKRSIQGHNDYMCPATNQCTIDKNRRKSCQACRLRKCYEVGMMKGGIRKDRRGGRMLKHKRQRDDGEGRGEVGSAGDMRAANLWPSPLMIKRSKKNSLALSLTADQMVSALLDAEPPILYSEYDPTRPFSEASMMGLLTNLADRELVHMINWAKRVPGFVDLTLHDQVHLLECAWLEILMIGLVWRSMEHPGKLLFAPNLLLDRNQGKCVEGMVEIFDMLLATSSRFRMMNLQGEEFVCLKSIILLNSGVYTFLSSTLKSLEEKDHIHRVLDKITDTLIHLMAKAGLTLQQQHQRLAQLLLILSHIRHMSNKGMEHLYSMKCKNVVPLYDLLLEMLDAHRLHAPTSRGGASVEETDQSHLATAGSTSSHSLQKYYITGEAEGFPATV

In experiment [19] the target is Steroid hormone receptor ERR1 (Homo sapiens) (UniProt P11474). As to the kind of experiment: ATG_ERRa_TRANS: Attagene TRANS-FACTORIAL HepG2 Assay for human Estrogen-Related Receptor alpha (ERRa) (AID 2282971; active means hit-call score of the fitted dose curve at least 0.9, where 1 is the maximum). The conditions noted are these: HepG2 Attagene TRANS reporter, ERRa transactivation. The procedure, abridged:
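Reporter transcript induction was quantified by RT-PCR and capillary electrophoresis of FAM-labelled, HpaI-cut products after 24 h treatment of HepG2 cells carrying transiently transfected GAL4-UAS reporter units and an exogenous ERRa-Gal4 fusion; activity scored as increase over DMSO.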

Experiment [20] in a line: ATG_Sox_CIS: Attagene CIS-FACTORIAL HepG2 Assay for human SRY-box transcription factor (SOX) (AID 2282960). Particulars: HepG2 Attagene cis-factorial SOX reporter, mRNA; actives raise or lower the signal. In outline:
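HepG2 cells transiently transfected with multiple cis-regulated reporter units, then dosed for 24 h. Reporter mRNA quantified by RT-PCR, fluorescent labelling, HpaI digestion and capillary electrophoresis; bidirectional fit versus DMSO.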

Sequence of X-box-binding protein 1 (Homo sapiens) (P17861 whole entry, looked up): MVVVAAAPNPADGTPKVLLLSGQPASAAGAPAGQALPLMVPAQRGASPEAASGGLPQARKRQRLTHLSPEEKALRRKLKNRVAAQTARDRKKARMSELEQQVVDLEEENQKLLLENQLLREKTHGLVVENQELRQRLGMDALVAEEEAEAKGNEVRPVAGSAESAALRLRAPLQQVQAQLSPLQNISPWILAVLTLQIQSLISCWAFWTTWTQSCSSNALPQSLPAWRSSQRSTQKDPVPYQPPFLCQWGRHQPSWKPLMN
Sequence of Nuclear receptor subfamily 1 group I member 3 (Homo sapiens) (Q14994 whole entry, looked up, the tested form may be a part): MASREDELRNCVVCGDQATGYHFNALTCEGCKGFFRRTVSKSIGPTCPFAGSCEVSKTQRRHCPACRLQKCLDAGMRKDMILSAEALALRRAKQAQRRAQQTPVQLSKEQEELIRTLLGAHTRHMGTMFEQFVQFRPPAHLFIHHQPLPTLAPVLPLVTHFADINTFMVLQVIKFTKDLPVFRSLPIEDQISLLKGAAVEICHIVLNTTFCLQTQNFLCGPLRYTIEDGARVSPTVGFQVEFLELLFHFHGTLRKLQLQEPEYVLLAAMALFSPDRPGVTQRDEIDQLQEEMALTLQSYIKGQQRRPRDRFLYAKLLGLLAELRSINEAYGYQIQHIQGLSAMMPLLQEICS
Sequence of Paired box protein Pax-6 (Homo sapiens) (P26367 whole entry, looked up): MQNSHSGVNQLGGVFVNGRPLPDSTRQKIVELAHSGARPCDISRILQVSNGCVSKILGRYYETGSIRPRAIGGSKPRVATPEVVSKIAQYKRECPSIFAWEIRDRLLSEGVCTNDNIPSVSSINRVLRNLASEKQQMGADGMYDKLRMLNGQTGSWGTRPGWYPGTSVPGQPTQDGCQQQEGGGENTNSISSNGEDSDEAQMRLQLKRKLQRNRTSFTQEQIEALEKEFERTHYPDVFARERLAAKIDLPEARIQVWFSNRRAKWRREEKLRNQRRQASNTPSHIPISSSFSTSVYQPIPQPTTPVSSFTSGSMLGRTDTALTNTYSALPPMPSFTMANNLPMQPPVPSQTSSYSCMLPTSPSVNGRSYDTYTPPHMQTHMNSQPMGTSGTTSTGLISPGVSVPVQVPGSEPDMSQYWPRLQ
Sequence of Signal transducer and activator of transcription 3 (Homo sapiens) (P40763 whole entry, looked up): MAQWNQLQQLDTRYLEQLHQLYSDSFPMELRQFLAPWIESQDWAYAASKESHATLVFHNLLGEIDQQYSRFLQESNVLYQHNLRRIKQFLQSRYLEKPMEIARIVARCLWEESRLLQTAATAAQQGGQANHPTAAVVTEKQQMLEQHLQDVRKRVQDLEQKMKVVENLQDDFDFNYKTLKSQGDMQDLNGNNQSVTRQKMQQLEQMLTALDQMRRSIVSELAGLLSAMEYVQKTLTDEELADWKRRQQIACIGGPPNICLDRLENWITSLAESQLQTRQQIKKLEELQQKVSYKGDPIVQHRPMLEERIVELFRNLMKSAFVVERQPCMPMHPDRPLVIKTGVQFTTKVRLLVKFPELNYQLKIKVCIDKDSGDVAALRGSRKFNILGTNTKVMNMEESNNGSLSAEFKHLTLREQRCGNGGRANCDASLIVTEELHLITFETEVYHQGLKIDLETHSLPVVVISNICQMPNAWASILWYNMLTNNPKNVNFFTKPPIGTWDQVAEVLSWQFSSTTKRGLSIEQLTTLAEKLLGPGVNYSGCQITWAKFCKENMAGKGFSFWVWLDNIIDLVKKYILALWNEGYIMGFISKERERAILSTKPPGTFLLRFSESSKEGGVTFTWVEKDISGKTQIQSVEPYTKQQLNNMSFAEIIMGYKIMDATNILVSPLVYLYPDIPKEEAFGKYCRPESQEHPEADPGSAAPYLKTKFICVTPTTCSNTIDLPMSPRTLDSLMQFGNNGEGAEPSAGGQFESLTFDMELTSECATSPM
Sequence of Steroid hormone receptor ERR1 (Homo sapiens) (P11474 whole entry, looked up, the tested form may be a part): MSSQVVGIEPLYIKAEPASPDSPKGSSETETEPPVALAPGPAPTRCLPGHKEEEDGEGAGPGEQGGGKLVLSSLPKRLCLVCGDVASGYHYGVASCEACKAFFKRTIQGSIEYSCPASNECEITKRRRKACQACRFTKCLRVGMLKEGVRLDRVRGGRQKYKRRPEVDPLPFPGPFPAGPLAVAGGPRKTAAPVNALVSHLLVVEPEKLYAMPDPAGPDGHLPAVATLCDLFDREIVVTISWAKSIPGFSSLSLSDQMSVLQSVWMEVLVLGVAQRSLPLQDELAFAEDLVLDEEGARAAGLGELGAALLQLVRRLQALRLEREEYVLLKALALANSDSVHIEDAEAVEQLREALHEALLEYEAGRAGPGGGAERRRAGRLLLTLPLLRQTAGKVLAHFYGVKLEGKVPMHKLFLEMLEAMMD

In the case of `CCCCCCCc1ccc(O)cc1`, the result in experiment [1], in [2], in experiment [3], in experiment [4], in [5] and in [6] was inactive. Also, the compound was called inactive in experiment [7], in experiment [8], in [9], in experiment [10], in experiment [11] and in [12]. Moreover, the compound was classed as inactive in experiment [13], in [14], in experiment [15], in experiment [16] and in experiment [17]. The AC50 in [3] was 8.05 µM (active) and 14.2 µM (active) and 16.6 µM (active).

`O=S(=O)(F)C(F)(F)C(F)(F)C(F)(F)C(F)(F)C(F)(F)C(F)(F)C(F)(F)C(F)(F)F`: the result in experiment [1], in experiment [2], in [3], in experiment [4], in experiment [5] and in [6] was inactive. Further, the call in [7], in [8], in experiment [9], in [10], in [11] and in experiment [12] was inactive. Further, the compound was called inactive in experiment [13], in experiment [14], in experiment [18], in [19], in [15] and in [16]. Besides, in [17], the call was inactive.

`c1cc2c3c(cccc3c1)CC2`: the result in experiment [1], in experiment [2], in [3], in [4], in experiment [5] and in experiment [20] was inactive. Besides, the call in experiment [6], in experiment [7], in experiment [8], in experiment [9], in experiment [10] and in experiment [11] was inactive. Besides, the compound was classed as inactive in experiment [12], in experiment [14], in experiment [18], in [15] and in [17].

Turning to `CCC1(c2ccccc2)C(=O)N=C(O)NC1=O` (centres undefined), the outcome in [1], in [2], in [4], in experiment [5], in [20] and in experiment [6] was inactive. The call in experiment [7], in experiment [8], in experiment [9], in experiment [10], in [11] and in experiment [12] was inactive. In addition, the call in experiment [13] and in experiment [15] was inactive. The AC50 in [3] is 100 µM (active).

By AC50 is commonly meant the concentration giving half of the maximal activity seen.

Source of the values: PubChem BioAssay (EPA / NIEHS).
